# Measured values published in PMC11062922 (Nature Chemical Biology, 2023).
# Read-outs that look alike come from different tables or passages of the source.
# Experiments:
# [1] = test system: AURKA; conditions: read-out: apparent Kd, n = 1
# [2] = test system: CHEK1; conditions: read-out: apparent Kd, n = 1
substance,measurement,setting,value
Lestaurtinib,potency estimated from few doses,"[1]; compound concentrations:100 nM and 1000 nM (sheet 'Lestaurtinib' of Supplementary Table 1),run:Lestaurtinib_02802_R1,Plate:MR029",16.2 nM
same,potency estimated from few doses,"[1]; compound concentrations:100 nM and 1000 nM (sheet 'Lestaurtinib' of Supplementary Table 1),run:Lestaurtinib_02802_R2,Plate:MR029",15.9 nM
same,potency estimated from few doses,"[1]; compound concentrations:100 nM and 1000 nM (sheet 'Lestaurtinib' of Supplementary Table 1),run:Lestaurtinib_02802_R3,Plate:MR029",14.1 nM
same,potency estimated from few doses,"[1]; compound concentrations:100 nM and 1000 nM (sheet 'Lestaurtinib' of Supplementary Table 1),run:Lestaurtinib_02896_R1,Plate:MR030",15.4 nM
same,potency estimated from few doses,"[1]; compound concentrations:100 nM and 1000 nM (sheet 'Lestaurtinib' of Supplementary Table 1),run:Lestaurtinib_02896_R2,Plate:MR030",16.3 nM
same,potency estimated from few doses,"[1]; compound concentrations:100 nM and 1000 nM (sheet 'Lestaurtinib' of Supplementary Table 1),run:Lestaurtinib_02896_R3,Plate:MR030",16.2 nM
same,potency estimated from few doses,"[1]; compound concentrations:100 nM and 1000 nM (sheet 'Lestaurtinib' of Supplementary Table 1),run:Lestaurtinib_03172_R1,Plate:MR031",17 nM
same,potency estimated from few doses,"[1]; compound concentrations:100 nM and 1000 nM (sheet 'Lestaurtinib' of Supplementary Table 1),run:Lestaurtinib_03252_R1,Plate:MR032",16.3 nM
same,potency estimated from few doses,"[1]; compound concentrations:100 nM and 1000 nM (sheet 'Lestaurtinib' of Supplementary Table 1),run:Lestaurtinib_03260_R1,Plate:MR033",27.5 nM
same,potency estimated from few doses,"[1]; compound concentrations:100 nM and 1000 nM (sheet 'Lestaurtinib' of Supplementary Table 1),run:Lestaurtinib_03260_R3,Plate:MR033",22.2 nM
same,potency estimated from few doses,"[2]; compound concentrations:100 nM and 1000 nM (sheet 'Lestaurtinib' of Supplementary Table 1),run:Lestaurtinib_02339_R1,Plate:MR001",99.6 nM
same,potency estimated from few doses,"[2]; compound concentrations:100 nM and 1000 nM (sheet 'Lestaurtinib' of Supplementary Table 1),run:Lestaurtinib_02339_R2,Plate:MR001",72.8 nM
same,potency estimated from few doses,"[2]; compound concentrations:100 nM and 1000 nM (sheet 'Lestaurtinib' of Supplementary Table 1),run:Lestaurtinib_02339_R3,Plate:MR001",71.3 nM
same,potency estimated from few doses,"[2]; compound concentrations:100 nM and 1000 nM (sheet 'Lestaurtinib' of Supplementary Table 1),run:Lestaurtinib_02364_R1,Plate:MR002",67.1 nM
same,potency estimated from few doses,"[2]; compound concentrations:100 nM and 1000 nM (sheet 'Lestaurtinib' of Supplementary Table 1),run:Lestaurtinib_02364_R3,Plate:MR002",86.4 nM
same,potency estimated from few doses,"[2]; compound concentrations:100 nM and 1000 nM (sheet 'Lestaurtinib' of Supplementary Table 1),run:Lestaurtinib_02367_R2,Plate:MR003",78 nM
same,potency estimated from few doses,"[2]; compound concentrations:100 nM and 1000 nM (sheet 'Lestaurtinib' of Supplementary Table 1),run:Lestaurtinib_02381_R1,Plate:MR004",78.7 nM
same,potency estimated from few doses,"[2]; compound concentrations:100 nM and 1000 nM (sheet 'Lestaurtinib' of Supplementary Table 1),run:Lestaurtinib_02381_R3,Plate:MR004",61.8 nM
same,potency estimated from few doses,"[2]; compound concentrations:100 nM and 1000 nM (sheet 'Lestaurtinib' of Supplementary Table 1),run:Lestaurtinib_02407_R1,Plate:MR005",73.9 nM
same,potency estimated from few doses,"[2]; compound concentrations:100 nM and 1000 nM (sheet 'Lestaurtinib' of Supplementary Table 1),run:Lestaurtinib_02407_R2,Plate:MR005",71 nM
same,potency estimated from few doses,"[2]; compound concentrations:100 nM and 1000 nM (sheet 'Lestaurtinib' of Supplementary Table 1),run:Lestaurtinib_02422_R1,Plate:MR006",70.8 nM
same,potency estimated from few doses,"[2]; compound concentrations:100 nM and 1000 nM (sheet 'Lestaurtinib' of Supplementary Table 1),run:Lestaurtinib_02422_R2,Plate:MR006",31 nM
same,potency estimated from few doses,"[2]; compound concentrations:100 nM and 1000 nM (sheet 'Lestaurtinib' of Supplementary Table 1),run:Lestaurtinib_02422_R3,Plate:MR006",76.2 nM
same,potency estimated from few doses,"[2]; compound concentrations:100 nM and 1000 nM (sheet 'Lestaurtinib' of Supplementary Table 1),run:Lestaurtinib_02437_R2,Plate:MR007",67.9 nM
same,potency estimated from few doses,"[2]; compound concentrations:100 nM and 1000 nM (sheet 'Lestaurtinib' of Supplementary Table 1),run:Lestaurtinib_02437_R3,Plate:MR007",17.2 nM
same,potency estimated from few doses,"[2]; compound concentrations:100 nM and 1000 nM (sheet 'Lestaurtinib' of Supplementary Table 1),run:Lestaurtinib_02438_R2,Plate:MR008",88.5 nM
same,potency estimated from few doses,"[2]; compound concentrations:100 nM and 1000 nM (sheet 'Lestaurtinib' of Supplementary Table 1),run:Lestaurtinib_02438_R3,Plate:MR008",99.8 nM
same,potency estimated from few doses,"[2]; compound concentrations:100 nM and 1000 nM (sheet 'Lestaurtinib' of Supplementary Table 1),run:Lestaurtinib_02443_R2,Plate:MR009",94.3 nM
same,potency estimated from few doses,"[2]; compound concentrations:100 nM and 1000 nM (sheet 'Lestaurtinib' of Supplementary Table 1),run:Lestaurtinib_02473_R1,Plate:MR010",72.2 nM
same,potency estimated from few doses,"[2]; compound concentrations:100 nM and 1000 nM (sheet 'Lestaurtinib' of Supplementary Table 1),run:Lestaurtinib_02473_R2,Plate:MR010",70.2 nM
same,potency estimated from few doses,"[2]; compound concentrations:100 nM and 1000 nM (sheet 'Lestaurtinib' of Supplementary Table 1),run:Lestaurtinib_02482_R1,Plate:MR011",78 nM
same,potency estimated from few doses,"[2]; compound concentrations:100 nM and 1000 nM (sheet 'Lestaurtinib' of Supplementary Table 1),run:Lestaurtinib_02482_R3,Plate:MR011",92.6 nM
same,potency estimated from few doses,"[2]; compound concentrations:100 nM and 1000 nM (sheet 'Lestaurtinib' of Supplementary Table 1),run:Lestaurtinib_02487_R1,Plate:MR012",69.6 nM
same,potency estimated from few doses,"[2]; compound concentrations:100 nM and 1000 nM (sheet 'Lestaurtinib' of Supplementary Table 1),run:Lestaurtinib_02487_R2,Plate:MR012",86.9 nM
same,potency estimated from few doses,"[2]; compound concentrations:100 nM and 1000 nM (sheet 'Lestaurtinib' of Supplementary Table 1),run:Lestaurtinib_02487_R3,Plate:MR012",87.7 nM
same,potency estimated from few doses,"[2]; compound concentrations:100 nM and 1000 nM (sheet 'Lestaurtinib' of Supplementary Table 1),run:Lestaurtinib_02496_R1,Plate:MR013",92.6 nM
same,potency estimated from few doses,"[2]; compound concentrations:100 nM and 1000 nM (sheet 'Lestaurtinib' of Supplementary Table 1),run:Lestaurtinib_02496_R2,Plate:MR013",79.6 nM
same,potency estimated from few doses,"[2]; compound concentrations:100 nM and 1000 nM (sheet 'Lestaurtinib' of Supplementary Table 1),run:Lestaurtinib_02566_R1,Plate:MR014",88.2 nM
same,potency estimated from few doses,"[2]; compound concentrations:100 nM and 1000 nM (sheet 'Lestaurtinib' of Supplementary Table 1),run:Lestaurtinib_02566_R2,Plate:MR014",75.6 nM
same,potency estimated from few doses,"[2]; compound concentrations:100 nM and 1000 nM (sheet 'Lestaurtinib' of Supplementary Table 1),run:Lestaurtinib_02566_R3,Plate:MR014",66.8 nM
same,potency estimated from few doses,"[2]; compound concentrations:100 nM and 1000 nM (sheet 'Lestaurtinib' of Supplementary Table 1),run:Lestaurtinib_02572_R1,Plate:MR015",89.7 nM
same,potency estimated from few doses,"[2]; compound concentrations:100 nM and 1000 nM (sheet 'Lestaurtinib' of Supplementary Table 1),run:Lestaurtinib_02584_R1,Plate:MR017",76.9 nM
same,potency estimated from few doses,"[2]; compound concentrations:100 nM and 1000 nM (sheet 'Lestaurtinib' of Supplementary Table 1),run:Lestaurtinib_02584_R3,Plate:MR017",87.5 nM
